From PubChem BioAssay (NCATS)
Records with an inconclusive call do not appear. Values without a mark were called inactive. Active and inactive are the calls of the source. Calls follow the shape of the dose curve; as a rule, active = well fitted inhibition curve with a large enough effect; inconclusive = small, poorly fitted or top-dose-only effect; inactive = no such curve, though single readings can be large or run the other way.
% is scaled to controls: 0 for no effect and ±100 for the full control effect; potency is read from the fitted curve at half-maximal effect.

Experiment: qHTS for Inhibitors of the Aldehyde Dehydrogenase Family (ALDH1A2, ALDH1A3, ALDH2, ALDH3A1) (AID 2061307); also: nearly all actives have a fitted effect of over 50% in size; as to Potency: test system not described further here
Details: ALDH inhibition qHTS; series mostly up to 50.3 µM; activity change, negative = inhibition: at the top concentration
For O=C(NC1CCCC1)c1csc(N2CCN(c3cccc(Cl)c3)CC2)n1, the Potency was 3.16 µM (active). In the case of O=C(Nc1cc(S(=O)(=O)N2CCOCC2)ccc1N1CCCCC1)c1cc(-c2ccccn2)nc2ccccc12, the “activity change, negative = inhibition” value is reported as -18.7%. For O=C(N/N=C/c1ccc(Sc2ccccn2)s1)c1cccc(F)c1, the Potency was 15.9 µM (active). For Fc1cc(Cn2cnc3ccccc32)ccc1Cl, the Potency was 11.2 µM (active). For [2H]C([2H])([2H])N1CCC(N(CCc2ccccc2)Cc2ccccc2)CC1, the “activity change, negative = inhibition” value was -6.24%. For CCN(CC)S(=O)(=O)c1cccc(NC(=O)CNc2cccc(S(=O)(=O)N3CCOCC3)c2)c1, the Potency was 10 µM (active). In the case of COc1ccc(CCNC(=O)c2ccc3nnc(-c4ccc([S+](C)(=O)[O-])cc4)n3c2)cc1, the “activity change, negative = inhibition” value is reported as -48.3% [at 34.4 µM]. In the case of Nc1nc2c(s1)C(c1ccc(F)cc1Cl)CC(=O)N2 (stereo not given), the Potency is reported as 4 µM (active). For CS(=O)(=O)c1cccc(-c2csc3ncnc(NCc4ccccn4)c23)c1, the Potency was 14.1 µM (active). For Brc1ccc(CN2CCC(N(CCc3ccccc3)Cc3ccccc3)CC2)cc1, the “activity change, negative = inhibition” value was -13.6%. For COCCCn1c(SCC(=O)Nc2ccc(C(N)=O)cc2)nnc1-c1ccc(Cl)cc1, the Potency was 2.24 µM (active). With O=C(Nc1nc(-c2ccccn2)cs1)C1CCCCC1 the Potency was 3.98 µM (active). With CCOc1ccc(NC(=O)CSCC(=O)Nc2ccc(C)cc2)cc1 the “activity change, negative = inhibition” value was -9.3%. For CS(=O)(=O)c1cccc(-c2csc3ncnc(Sc4nncs4)c23)c1, the “activity change, negative = inhibition” value was -7.51%. For Fc1ccc(Cn2cnc3ccccc32)cc1F, the Potency was 12.7 µM (active). For Cc1ccc(-c2cc3c(nn2)-c2ccccc2C3=O)cc1, the “activity change, negative = inhibition” value was -15.1%. For COC(=O)CC(=O)Nc1ccccc1C(=O)O, the “activity change, negative = inhibition” value was -6.46%. With c1ccc(CCN(Cc2ccccc2)C2CCN(c3ccccc3)CC2)cc1 the “activity change, negative = inhibition” value was -12.4%. For CC(=O)Nc1ccc(NC(=O)c2sc(COc3ccc(F)cc3)nc2C)cc1, the “activity change, negative = inhibition” value was -19.1% [at 34.4 µM]. In the case of COCCn1cc(NC(=O)CSC(C)C)ccc1=O, the “activity change, negative = inhibition” value is reported as -14.5%. In the case of O=C(c1ccco1)N1CCN(Cc2nc3ccccc3c(=O)n2-c2ccccc2[N+](=O)[O-])CC1, the “activity change, negative = inhibition” value is reported as -18%. In the case of O=C(c1cnc(N2CCCCC2)c2ccccc12)N1CCN(c2ccccc2)CC1, the “activity change, negative = inhibition” value is reported as 2.15%. For CN1CCN(CC(=O)N2c3ccc(S(=O)(=O)NCCNC(=O)OC(C)(C)C)cc3C(=O)Nc3cccnc32)CC1, the “activity change, negative = inhibition” value was -20.5%. With O=[N+]([O-])c1ccc(S(=O)(=O)Nc2nc(-c3ccccc3)cs2)cc1 the Potency was 3.57 µM (active). For O=C(Nc1cc(C(F)(F)F)ccc1Cl)c1nc2ccccc2nc1N1CCCCC1, the “activity change, negative = inhibition” value was -39.3% [at 34.4 µM]. For O=C1CN(S(=O)(=O)c2cccc(C(=O)Nc3ccc(OC(F)(F)F)cc3)c2)CCN1, the “activity change, negative = inhibition” value was -5.52%. With COc1ccc(OC)c(NC(=O)c2cccc(Nc3ncccn3)c2)c1 the “activity change, negative = inhibition” value was 0.0532% [at 34.4 µM]. In the case of N[C@@H](CCC(=O)O)C(=O)Nc1cccc(-c2nn3c(=O)cc(N4CCNCC4)nc3s2)c1, the “activity change, negative = inhibition” value is reported as -3.94%. In the case of Cc1ccc2c(c1)/C(=C\C(=O)c1cccs1)C(=O)N2, the “activity change, negative = inhibition” value is reported as -10.2%. For O=C(CSc1nc2ccccc2c(=O)[nH]1)Nc1nc(-c2ccc(Br)cc2)cs1, the “activity change, negative = inhibition” value was -14.1%. With Cc1ccc(NC(=O)c2nc3nc(C)cc(C)n3n2)c(F)c1 the “activity change, negative = inhibition” value was -5.59% [at 34.4 µM]. With CC1=C[C@@H](CNC(C)C)[C@H](C(C)C)C[C@H]1Cc1nnc(-c2ccncc2)o1 the “activity change, negative = inhibition” value was -4.51%. In the case of Cc1c2c(=O)n(-c3ccccc3)[nH]c2cc(=O)n1CCN1CCOCC1, the “activity change, negative = inhibition” value is reported as 11.6%. For CCN1CCC(N(CCc2ccccc2)Cc2ccccc2)CC1, the “activity change, negative = inhibition” value was 3.29%. In the case of NC(=O)c1ccc(NC(=O)c2cnn(-c3ccccc3)n2)cc1, the “activity change, negative = inhibition” value is reported as -44.7% [at 34.4 µM]. With CS(=O)Cc1cccc(C(=O)Nc2cccc3cccnc23)c1 (stereo not given) the “activity change, negative = inhibition” value was -12% [at 34.4 µM]. For Cc1ccc(N(C)S(=O)(=O)c2ccc(-c3cnc(C4CC4)o3)cc2)cc1, the “activity change, negative = inhibition” value was 4.57%. For NNC(=O)c1ccc2ccccc2n1, the “activity change, negative = inhibition” value was -25.8%. With CCOC(=O)Cc1ccc(NC(=O)n2ncc3cc(Cl)ccc32)cc1 the “activity change, negative = inhibition” value was -0.401%. With COc1ccc(/C=C/c2onc(C)c2S(=O)(=O)N2CCC(C(=O)N3CCc4ccccc4C3)CC2)cc1 the “activity change, negative = inhibition” value was -15%.
